Reference: PubChem BioAssay (NCI)
About 83,000 compounds went through this panel and 20% of them were active in at least one assay; those are over-represented in the sample as a whole.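 Cell lines were cultured in 96-well plates, exposed to a single compound concentration, and assessed for percent growth 48 hours later.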 Calls of active or inactive are those of the source. The calls were made as follows: active = growth percent below 10; inactive = the rest.

Legend:
Assay in all cases: NCI-60 one-dose screen, 48 h (100 = growth as untreated, 0 = no growth, -100 = all killed)
Details in all cases: 10 µM unless noted
DU-145 prostate = tested on: DU-145 prostate
K-562 leukemia = tested on: K-562 leukemia
MALME-3M melanoma = tested on: MALME-3M melanoma
MDA-MB-231 breast = tested on: MDA-MB-231 breast
RXF 393 renal = tested on: RXF 393 renal
SF-268 CNS = tested on: SF-268 CNS
SF-295 CNS = tested on: SF-295 CNS
SF-539 CNS = tested on: SF-539 CNS
UACC-257 melanoma = tested on: UACC-257 melanoma
M14 melanoma = tested on: M14 melanoma

Measured: growth

CC(=O)c1cccc(NS(=O)(=O)c2cccc(C(=O)Nc3ccc(Br)cc3)c2)c1
inactive: DU-145 prostate 75.4% [25 µM] | K-562 leukemia 33% [25 µM] | MALME-3M melanoma 42.1% [25 µM] | MDA-MB-231 breast 73.8% [25 µM] | RXF 393 renal 61.5% [25 µM] | SF-268 CNS 51.4% [25 µM] | SF-295 CNS 27.3% [25 µM] | SF-539 CNS 65.3% [25 µM] | UACC-257 melanoma 36.4% [25 µM] | M14 melanoma 51.7% [25 µM]

CCCCCCC/C=C/[C@H]1O[C@]2(O)C(=O)C=C3C[C@@H](O[C@@H]4O[C@H](CO)[C@@H](O)C(O)[C@@H]4O)C[C@@H]3[C@H]2C=C1C (stereo not given in full)
inactive: DU-145 prostate 20.6% | SF-268 CNS 21.8% | SF-295 CNS 37.5%
active: K-562 leukemia -5.09% | MALME-3M melanoma 1.95% | MDA-MB-231 breast -8.64% | RXF 393 renal -80.3% | SF-539 CNS -43.7% | UACC-257 melanoma -7.54% | M14 melanoma -23.6%

COc1ccc(OC)c(/C=C/[C@H]2O[C@@H](C)[C@H](O)[C@@H]2O)c1
inactive: DU-145 prostate 121% | K-562 leukemia 93% | MALME-3M melanoma 96.7% | MDA-MB-231 breast 98.4% | RXF 393 renal 117% | SF-268 CNS 111% | SF-295 CNS 102% | SF-539 CNS 100% | UACC-257 melanoma 104% | M14 melanoma 103%

NC(=S)N/N=C(/c1ccccc1)c1ccccc1N
inactive: DU-145 prostate 94.2% | K-562 leukemia 45.5% | MALME-3M melanoma 93.7% | MDA-MB-231 breast 85.8% | RXF 393 renal 105% | SF-268 CNS 92.9% | SF-295 CNS 82.5% | SF-539 CNS 99.6% | UACC-257 melanoma 54% | M14 melanoma 88.2%

C=C1C(=O)O[C@H]2[C@H]1CC/C(COC(=O)CCCCCC(=O)OC/C1=C/CC[C@@]3(C)O[C@H]3[C@H]3OC(=O)C(=C)[C@@H]3CC1)=C\CC[C@@]1(C)O[C@@H]21
active: K-562 leukemia 6.4% | MALME-3M melanoma -11.1% | MDA-MB-231 breast -28.2% | RXF 393 renal -77.3% | SF-539 CNS 3.99% | M14 melanoma -0.138%
inactive: DU-145 prostate 22.4% | SF-268 CNS 43.6% | SF-295 CNS 84.7% | UACC-257 melanoma 48.2%

CC(C)Cc1ccc(C(C)C(=O)NCc2c[nH]c3ccc(Cl)cc23)cc1 (stereo not given)
inactive: DU-145 prostate 103% | K-562 leukemia 71.3% | MALME-3M melanoma 98.8% | MDA-MB-231 breast 82.2% | RXF 393 renal 87.8% | SF-268 CNS 89.3% | SF-295 CNS 88.3% | SF-539 CNS 100% | UACC-257 melanoma 99.4% | M14 melanoma 92.4%

N#CC1=C(N)Oc2c(ccc3ccccc23)C1c1ccc([N+](=O)[O-])cc1 (stereo not given)
inactive: DU-145 prostate 89.6% | K-562 leukemia 21.4% | MALME-3M melanoma 84.3% | MDA-MB-231 breast 61.4% | RXF 393 renal 101% | SF-268 CNS 79.6% | SF-295 CNS 75.6% | SF-539 CNS 87.8% | UACC-257 melanoma 94.7% | M14 melanoma 67.8%

Cc1ccc(C2C3CC4CCCCC4N3[C@@]3(C(=O)Nc4cc(Cl)ccc43)C2C(=O)c2nc3ccccc3[nH]2)cc1 (stereo not given in full)
inactive: DU-145 prostate 64.3% | K-562 leukemia 26.2% | MALME-3M melanoma 33.9% | MDA-MB-231 breast 30.6% | RXF 393 renal 15.5% | SF-268 CNS 38.3% | SF-295 CNS 27.9% | SF-539 CNS 50.3% | UACC-257 melanoma 35.1% | M14 melanoma 27.9%

N#CSCC1CC(O)(c2ccccc2)C(c2ccccc2)C(c2ccc(F)cc2)O1 (stereo not given)
inactive: K-562 leukemia 12.6% | RXF 393 renal 25.9% | SF-268 CNS 29.9% | SF-295 CNS 52.9% | SF-539 CNS 40.5% | UACC-257 melanoma 60.1%
active: DU-145 prostate -4.17% | MALME-3M melanoma -10.9% | MDA-MB-231 breast -4.68% | M14 melanoma -2.19%

CN1CCN(CC#CCNC(=O)[C@]23CCC(C)(C)C[C@H]2C2=CC[C@@H]4[C@@]5(C)Cc6c([nH]c7ccccc67)C(C)(C)[C@@H]5CC[C@@]4(C)[C@]2(C)CC3)CC1
inactive: DU-145 prostate 61.9% | MALME-3M melanoma 26.6% | MDA-MB-231 breast 74.1% | RXF 393 renal 66.5% | SF-268 CNS 70% | SF-295 CNS 108% | SF-539 CNS 82.6% | UACC-257 melanoma 82.2% | M14 melanoma 51.5%
active: K-562 leukemia 1.31%

N#Cc1c(Nc2ccccc2)nn2cc(-c3nc4ccccc4s3)c(N)nc12
inactive: DU-145 prostate 66% | K-562 leukemia 74.8% | MALME-3M melanoma 40.4% | MDA-MB-231 breast 72.5% | RXF 393 renal 87.8% | SF-268 CNS 70% | SF-295 CNS 99% | SF-539 CNS 58% | UACC-257 melanoma 83.7% | M14 melanoma 58.8%

CS(=O)(=O)c1ccc(-c2cc(-c3nnc(SCC(=O)Nc4ccc(C(=O)/C=C/c5ccc(Cl)cc5)cc4)n3-c3ccccc3)c3ccccc3n2)cc1
inactive: DU-145 prostate 105% | K-562 leukemia 89.9% | MALME-3M melanoma 104% | MDA-MB-231 breast 92.1% | RXF 393 renal 92.3% | SF-268 CNS 81.7% | SF-295 CNS 96% | SF-539 CNS 87.5% | UACC-257 melanoma 107% | M14 melanoma 97.5%

O=C(Nc1cccc(C2=NCCN2)c1)c1ccc(OCCCOc2ccc(C(=O)Nc3cccc(C4=NCCN4)c3)cc2)cc1
inactive: K-562 leukemia 27.2% | SF-268 CNS 25.9% | SF-295 CNS 52.1% | M14 melanoma 30.4%
active: DU-145 prostate 9.35% | MALME-3M melanoma -82% | MDA-MB-231 breast -10.5% | RXF 393 renal -19.9% | SF-539 CNS -43.7% | UACC-257 melanoma -11%

COc1ccc(CNCCN2C(=O)c3ccc4c5c(ccc(c35)C2=O)C(=O)N(CCNCc2ccc(OC)cc2)C4=O)cc1
active: DU-145 prostate -90.6% | K-562 leukemia -37.8% | MALME-3M melanoma -76.3% | MDA-MB-231 breast -16.7% | RXF 393 renal -93% | SF-268 CNS -71.2% | SF-295 CNS -62.2% | SF-539 CNS -77.3% | UACC-257 melanoma -91% | M14 melanoma -72.8%

O=S(=O)(O)c1cc(O)c2c(N=Nc3ccc(Nc4ccccc4)c4c(S(=O)(=O)O)cccc34)cc(S(=O)(=O)O)cc2c1
inactive: DU-145 prostate 107% | K-562 leukemia 112% | MALME-3M melanoma 130% | MDA-MB-231 breast 102% | RXF 393 renal 109% | SF-268 CNS 101% | SF-295 CNS 105% | SF-539 CNS 96.2% | UACC-257 melanoma 95.6% | M14 melanoma 103%

O=C1CCC(NC(=S)Nc2ccccc2)N1 (stereo not given)
inactive: DU-145 prostate 112% | K-562 leukemia 97.5% | MALME-3M melanoma 99.6% | MDA-MB-231 breast 109% | RXF 393 renal 117% | SF-268 CNS 104% | SF-295 CNS 110% | SF-539 CNS 105% | UACC-257 melanoma 104% | M14 melanoma 110%

CC1NC(=S)NC(=O)/C1=C/c1cc(=O)oc2c1ccc1ccccc12 (stereo not given)
inactive: DU-145 prostate 108% | K-562 leukemia 94.6% | MALME-3M melanoma 90.9% | MDA-MB-231 breast 95.1% | RXF 393 renal 101% | SF-268 CNS 97% | SF-295 CNS 100% | SF-539 CNS 96.8% | UACC-257 melanoma 80.5% | M14 melanoma 94.9%

CCCCCCOc1ccc(/C=N/Nc2cc(C)nc3ccc(Br)cc23)cc1
inactive: UACC-257 melanoma 117%
active: DU-145 prostate -82.9% | K-562 leukemia -64.5% | MALME-3M melanoma -82.3% | MDA-MB-231 breast -88.9% | RXF 393 renal -97.3% | SF-268 CNS -1.78% | SF-295 CNS -83.3% | SF-539 CNS -84.8% | M14 melanoma -44.4%

Fc1cc(C2=NNC(c3ccc[nH]3)C2)ccc1-n1ccc(C(F)(F)F)n1 (stereo not given)
inactive: DU-145 prostate 82.8% | K-562 leukemia 62.2% | MALME-3M melanoma 93.7% | MDA-MB-231 breast 62.7% | RXF 393 renal 105% | SF-268 CNS 67.3% | SF-295 CNS 71.3% | SF-539 CNS 88.1% | UACC-257 melanoma 98.5% | M14 melanoma 96.4%

CCCCCOc1ccc(/C=N/Nc2cc(C)nc3ccc(Br)cc23)cc1
active: DU-145 prostate 0.579% | K-562 leukemia -19.6% | MALME-3M melanoma -35.9% | MDA-MB-231 breast -51.4% | RXF 393 renal -82.9% | SF-295 CNS -84.8% | SF-539 CNS -83.7%
inactive: SF-268 CNS 87.2% | UACC-257 melanoma 102% | M14 melanoma 15.5%

CCCCCN1C=C/C(=C\C(=O)N(C)c2ccc(Br)cc2)c2ccccc21
inactive: DU-145 prostate 104% | K-562 leukemia 76.5% | MALME-3M melanoma 96.9% | MDA-MB-231 breast 101% | RXF 393 renal 92.9% | SF-268 CNS 96.2% | SF-295 CNS 99.2% | SF-539 CNS 102% | UACC-257 melanoma 95.1% | M14 melanoma 104%

O=CNc1cc(Cl)cc(Cl)c1
inactive: DU-145 prostate 109% | K-562 leukemia 97.5% | MALME-3M melanoma 103% | MDA-MB-231 breast 85.6% | RXF 393 renal 113% | SF-268 CNS 106% | SF-295 CNS 102% | SF-539 CNS 100% | UACC-257 melanoma 97.4% | M14 melanoma 103%

CC(=O)[C@@H]1CC[C@]2(C(=O)n3ccnc3)CC[C@]3(C)[C@H](CC[C@@H]4[C@@]5(C)Cc6c([nH]c7ccccc67)C(C)(C)[C@@H]5CC[C@]43C)[C@@H]12
inactive: DU-145 prostate 98.5% | K-562 leukemia 67.7% | MALME-3M melanoma 102% | MDA-MB-231 breast 90.7% | RXF 393 renal 106% | SF-268 CNS 90.8% | SF-295 CNS 82.8% | SF-539 CNS 97% | UACC-257 melanoma 97.1% | M14 melanoma 96.1%
